Assay outcomes as filed in PubChem BioAssay.
aSyn UTR act = Activators via SNCA 5'UTR binding, MLPCN; activity score, % (tested at 7.5 µM), hits read low; alpha-synuclein 5'UTR reporter, activators screen; 300,000 compounds, 7.1% hits; AID 1814; in the data active = activity score below about -60%
Starred values were filed as active, the others as inactive. The list is a sample of the results.

SMILES | aSyn UTR act
Cc1cc(N2CCN(Cc3cn(C)nc3-c3ccccc3F)CC2)cc(C)n1 | 91
COc1cccc(/C=C2\CCc3ccccc3C2=O)c1 | -97*
Cc1ccc(SC[C@H](CC(C)C)N2CCN(C)CCC2=O)cc1 | -135*
COc1cc2sc3ccc(-c4ccc5[nH]ccc5c4)cc3c(=O)c2cc1OC | -239*
NC(=O)COc1ccc2oc(-c3ccccc3)cc(=O)c2c1 | -166*
ClCc1csc(N/N=C/c2cccs2)n1 | -72*
Cc1ccc(C(=O)Nc2ccc(Nc3ccccc3)cc2)cc1C | -62*
CCOC(=O)c1c(C)[nH]c(C(=O)Nc2ccc3c(c2)OCO3)c1C | -99*
C=CCn1c(SCc2cc(C(C)=O)ccc2OCC)nc2ccccc2c1=O | 104
O=C(/C=C/c1ccccc1Cl)Nc1cccc(S(=O)(=O)NC2=NCCCCC2)c1 | -82*
O=S1(=O)C=C(N2CCOCC2)c2ccccc21 | -70*
CC1CCc2sc(C(=O)NC(C)C3CCCO3)cc2C1 (stereo not drawn) | -96*
O=C(COC(=O)c1ccc2[nH]c3c(c2c1)CCCC3)Nc1ccccc1 | -64*
N/C(=N\OC(=O)c1ccccc1Br)c1ccc([N+](=O)[O-])cc1 | -103*
CC(=Nc1cccc(O)c1)c1sc2ccccc2c1O | -236*
C(=N\Nc1nc(-c2ccccc2)cs1)/c1ccncc1 | -230*
Cc1cc(C(=O)Nc2cccc3cccnc23)ccc1[N+](=O)[O-] | -106*
NS(=O)(=O)c1ccc(O)c(NC(=O)c2ccc([N+](=O)[O-])o2)c1 | -62*
Cn1c(O)c(N=Nc2ccccc2[N+](=O)[O-])c2ccccc21 | -65*
O=C(O)C[C@H](O)C[C@H](O)/C=C/c1c(C2CC2)nc2ccccc2c1-c1ccc(F)cc1 | 104
COc1ncnc2c1cnn2-c1ccccc1 | -67*
O=C(NC1CCCCC1)c1cc(-c2ccc(Cl)cc2)on1 | -115*
O=C(Nc1ccc(/C=C/c2nc3ccccc3o2)cc1)c1c(F)cccc1F | -171*
CCOc1cc(/C=C2\SC(=S)N(Nc3ccccc3)C2=O)ccc1O | -165*
CS(=O)(=O)c1ccc2nc(NC(=O)c3cc4ccccc4o3)sc2c1 | -167*
SMILES | aSyn UTR act
c1ccc(CN2CCN(c3nc4ccccc4s3)CC2)cc1 | -150*
O=C(COc1ccccc1)NCCSCc1ccccc1Cl | -64*
CCOC(=O)c1cnc(-n2nc(C)cc2C)nc1NNc1nc(-c2ccccc2)cc(-c2ccccc2)n1 | 82
Cn1c(/C=C/c2ccccc2[N+](=O)[O-])nc2ccccc2c1=O | -133*
N#C/C(=C\C1CC=CCC1)c1nc2ccccc2[nH]1 (stereo not drawn) | -66*
Fc1ccc(-c2csc(N3CCSCC3)n2)cc1 | -63*
CC1CCN(Cc2c(C(=O)N/N=C/c3ccc(C(C)(C)C)cc3)nnn2-c2nonc2N)CC1 | 64
Oc1ccccc1-c1nnc(COc2ccccc2)o1 | -88*
CCOc1ccccc1NC(=O)c1ccc2[nH]c(C)c(C)c2c1 | -91*
O=C(c1ccccc1Sc1c(Cl)cccc1[N+](=O)[O-])N1CCOCC1 | -74*
C/C(=N/Nc1ccnc2cc(Cl)ccc12)c1ccc(N)cc1 | -177*
COc1cc(OC)cc(C(=O)Nc2ccc3nc4n(c(=O)c3c2)CCCCC4)c1 | -115*
COc1cccc(OCc2cc(C(=O)N3CCNC(=O)C3Cc3ccccc3)no2)c1 (stereo not drawn) | -74*
CCN1CCN(S(=O)(=O)c2ccc(Cl)c(C(=O)NCCc3ccccc3)c2)CC1 | -69*
C=CCNC(=O)CCc1nnc(C2(c3ccc(Cl)cc3)CCC2)o1 | -120*
CC1(C)CC(=O)c2c(O)cc(OCc3ccc(Br)cc3)cc2O1 | -165*
Cc1cc(=O)[nH]c(N/N=C/c2ccc(-c3ccc(F)cc3)o2)n1 | -70*
NN/C(=C\[N+](=O)[O-])Nc1ccccc1 | -70*
CCOCC(=O)Nc1cccc(-c2nc3cccnc3s2)c1C | -63*
O=C(NCc1ccco1)Nc1ccc(Br)cc1 | -119*
COc1ccc(N=C(N)SCc2ccccn2)cc1 | -79*
CCCCCCC#Cc1ccc2c(c1)COc1c3ccccc3nn1-2 | -141*
O=C1c2ccccc2S(=O)(=O)c2cc(N3CCc4ccccc4C3)ccc21 | -180*
N/C(=N\OC(=O)c1ccc(Br)cc1)c1cccc([N+](=O)[O-])c1 | -179*
CC(=O)Oc1ccc(C(=O)Nc2cc(C)on2)cc1 | -84*
SMILES | aSyn UTR act
N#Cc1c(/N=C/c2cccs2)sc2c1CCCCC2 | -186*
N#Cc1cc2c(nc1SCc1ccncc1)CCC2 | -95*
O=C(/C=C/Nc1ccc(Br)cc1F)c1ccccc1 | 78
COc1ccc(/C=N\NC(=O)c2c(C)nc3ccc(Br)cn23)cc1 | 51
O=C1N=C(N2CCCCC2)SC1=C1CCCCC1 | -89*
N#CC(C#N)=Cc1ccc(NC(=O)c2ccc(Br)cc2)cc1 | -153*
Cc1ccnc(NC(=O)c2sc3cc(Cl)ccc3c2Cl)c1 | -140*
Fc1ccccc1/C=N/Nc1ccc(Cl)nn1 | -110*
Cc1ccc2c(C)c(C(=O)N3CCN(Cc4ccc5c(c4)OCO5)CC3)oc2c1C | -63*
CN(C)/C=N/c1ncc(C(=O)c2ccc3ccccc3c2)s1 | -81*
Cn1c(N/N=C/c2cc3ccccc3nc2Cl)nc2ccccc21 | -127*
Cc1cc(SCC(=O)c2cc3ccccc3o2)nc2ccccc12 | -73*
CCCOc1cccc(-c2nc3ccccc3c(=O)o2)c1 | -95*
